# According to ChEMBL document CHEMBL1961873, “Compounds: GSK PKIS; Assays: Nanosyn kinase panel” (2012):
# Assays:
# [1] = target: Tyrosine-protein kinase SYK (Homo sapiens) (UniProt P43405); conditions: at 1 µM
# [2] = target: T1, Tyrosine-protein kinase Tec (Homo sapiens) (UniProt P42680); conditions: at 0.1 µM
# T1 sequence (whole entry): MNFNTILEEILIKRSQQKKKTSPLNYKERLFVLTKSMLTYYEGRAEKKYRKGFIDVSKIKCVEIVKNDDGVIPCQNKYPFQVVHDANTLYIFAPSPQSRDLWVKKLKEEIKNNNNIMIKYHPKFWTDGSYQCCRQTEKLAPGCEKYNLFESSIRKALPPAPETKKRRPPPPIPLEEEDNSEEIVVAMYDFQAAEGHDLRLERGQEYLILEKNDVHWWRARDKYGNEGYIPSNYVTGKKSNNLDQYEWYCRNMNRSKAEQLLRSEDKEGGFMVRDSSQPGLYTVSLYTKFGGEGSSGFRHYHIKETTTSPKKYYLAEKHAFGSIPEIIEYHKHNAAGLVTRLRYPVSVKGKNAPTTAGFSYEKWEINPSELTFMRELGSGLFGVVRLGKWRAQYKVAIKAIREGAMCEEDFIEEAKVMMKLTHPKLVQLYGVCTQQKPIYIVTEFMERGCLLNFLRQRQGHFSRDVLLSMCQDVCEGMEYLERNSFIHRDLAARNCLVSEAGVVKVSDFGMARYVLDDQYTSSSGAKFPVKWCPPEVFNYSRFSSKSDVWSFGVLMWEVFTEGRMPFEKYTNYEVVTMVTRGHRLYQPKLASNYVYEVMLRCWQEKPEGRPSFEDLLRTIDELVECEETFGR
# [3] = target: T1, Tyrosine-protein kinase Tec (Homo sapiens); conditions: at 1 µM
# [4] = target: Angiopoietin-1 receptor (Homo sapiens) (UniProt Q02763); conditions: at 0.1 µM
# Sequence of Angiopoietin-1 receptor (Homo sapiens) (Q02763 whole entry): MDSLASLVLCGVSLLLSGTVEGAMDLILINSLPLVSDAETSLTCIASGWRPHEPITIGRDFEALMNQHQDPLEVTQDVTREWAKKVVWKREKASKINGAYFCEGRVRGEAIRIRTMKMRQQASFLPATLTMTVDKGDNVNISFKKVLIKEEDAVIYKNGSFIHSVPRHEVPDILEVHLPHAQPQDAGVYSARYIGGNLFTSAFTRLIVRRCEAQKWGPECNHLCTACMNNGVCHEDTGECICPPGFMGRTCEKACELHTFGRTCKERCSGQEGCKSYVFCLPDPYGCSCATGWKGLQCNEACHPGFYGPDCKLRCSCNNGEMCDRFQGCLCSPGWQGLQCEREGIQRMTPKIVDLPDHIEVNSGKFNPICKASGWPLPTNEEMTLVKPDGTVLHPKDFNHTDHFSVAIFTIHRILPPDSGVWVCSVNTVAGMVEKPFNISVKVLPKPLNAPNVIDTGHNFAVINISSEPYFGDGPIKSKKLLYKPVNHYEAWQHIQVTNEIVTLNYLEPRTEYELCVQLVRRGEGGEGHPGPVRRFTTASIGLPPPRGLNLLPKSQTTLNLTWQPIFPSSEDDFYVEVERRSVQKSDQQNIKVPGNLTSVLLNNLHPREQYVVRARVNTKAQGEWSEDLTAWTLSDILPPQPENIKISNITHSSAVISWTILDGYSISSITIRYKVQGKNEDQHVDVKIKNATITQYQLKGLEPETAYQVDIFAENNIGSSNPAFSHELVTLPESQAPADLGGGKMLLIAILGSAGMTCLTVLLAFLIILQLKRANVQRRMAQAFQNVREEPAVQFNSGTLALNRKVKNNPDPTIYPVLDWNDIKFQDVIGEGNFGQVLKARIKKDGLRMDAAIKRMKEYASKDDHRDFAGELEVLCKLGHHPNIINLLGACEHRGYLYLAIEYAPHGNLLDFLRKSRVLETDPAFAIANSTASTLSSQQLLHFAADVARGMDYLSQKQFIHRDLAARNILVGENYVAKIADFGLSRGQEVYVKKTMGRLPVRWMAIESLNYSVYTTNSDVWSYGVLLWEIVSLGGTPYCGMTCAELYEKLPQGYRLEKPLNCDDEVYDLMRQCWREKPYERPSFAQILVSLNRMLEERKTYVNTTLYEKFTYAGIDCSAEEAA
# [5] = target: Angiopoietin-1 receptor (Homo sapiens) (UniProt Q02763); conditions: at 1 µM
# [6] = target: T2, Non-receptor tyrosine-protein kinase TNK1 (Homo sapiens) (UniProt Q13470); conditions: at 0.1 µM
# T2 sequence (whole entry): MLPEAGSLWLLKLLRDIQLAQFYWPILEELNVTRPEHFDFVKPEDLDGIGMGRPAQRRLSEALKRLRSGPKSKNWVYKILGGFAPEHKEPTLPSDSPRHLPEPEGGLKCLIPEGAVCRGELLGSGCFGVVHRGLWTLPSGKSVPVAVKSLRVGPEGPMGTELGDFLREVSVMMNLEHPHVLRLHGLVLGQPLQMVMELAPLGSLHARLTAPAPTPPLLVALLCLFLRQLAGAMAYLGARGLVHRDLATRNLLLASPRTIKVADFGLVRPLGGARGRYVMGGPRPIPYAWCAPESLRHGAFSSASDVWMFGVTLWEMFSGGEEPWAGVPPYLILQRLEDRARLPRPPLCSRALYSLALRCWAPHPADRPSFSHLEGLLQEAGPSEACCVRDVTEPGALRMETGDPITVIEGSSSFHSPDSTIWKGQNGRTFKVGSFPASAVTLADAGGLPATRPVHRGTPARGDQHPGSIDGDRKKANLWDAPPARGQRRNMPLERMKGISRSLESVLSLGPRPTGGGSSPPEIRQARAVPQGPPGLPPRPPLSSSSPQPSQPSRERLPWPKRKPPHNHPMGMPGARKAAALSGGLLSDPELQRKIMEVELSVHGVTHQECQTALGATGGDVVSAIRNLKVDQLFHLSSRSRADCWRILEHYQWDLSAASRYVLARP
# [7] = target: T2, Non-receptor tyrosine-protein kinase TNK1 (Homo sapiens); conditions: at 1 µM
# [8] = target: Activated CDC42 kinase 1 (Homo sapiens) (UniProt Q07912); conditions: at 0.1 µM
# Sequence of Activated CDC42 kinase 1 (Homo sapiens) (Q07912 whole entry, looked up): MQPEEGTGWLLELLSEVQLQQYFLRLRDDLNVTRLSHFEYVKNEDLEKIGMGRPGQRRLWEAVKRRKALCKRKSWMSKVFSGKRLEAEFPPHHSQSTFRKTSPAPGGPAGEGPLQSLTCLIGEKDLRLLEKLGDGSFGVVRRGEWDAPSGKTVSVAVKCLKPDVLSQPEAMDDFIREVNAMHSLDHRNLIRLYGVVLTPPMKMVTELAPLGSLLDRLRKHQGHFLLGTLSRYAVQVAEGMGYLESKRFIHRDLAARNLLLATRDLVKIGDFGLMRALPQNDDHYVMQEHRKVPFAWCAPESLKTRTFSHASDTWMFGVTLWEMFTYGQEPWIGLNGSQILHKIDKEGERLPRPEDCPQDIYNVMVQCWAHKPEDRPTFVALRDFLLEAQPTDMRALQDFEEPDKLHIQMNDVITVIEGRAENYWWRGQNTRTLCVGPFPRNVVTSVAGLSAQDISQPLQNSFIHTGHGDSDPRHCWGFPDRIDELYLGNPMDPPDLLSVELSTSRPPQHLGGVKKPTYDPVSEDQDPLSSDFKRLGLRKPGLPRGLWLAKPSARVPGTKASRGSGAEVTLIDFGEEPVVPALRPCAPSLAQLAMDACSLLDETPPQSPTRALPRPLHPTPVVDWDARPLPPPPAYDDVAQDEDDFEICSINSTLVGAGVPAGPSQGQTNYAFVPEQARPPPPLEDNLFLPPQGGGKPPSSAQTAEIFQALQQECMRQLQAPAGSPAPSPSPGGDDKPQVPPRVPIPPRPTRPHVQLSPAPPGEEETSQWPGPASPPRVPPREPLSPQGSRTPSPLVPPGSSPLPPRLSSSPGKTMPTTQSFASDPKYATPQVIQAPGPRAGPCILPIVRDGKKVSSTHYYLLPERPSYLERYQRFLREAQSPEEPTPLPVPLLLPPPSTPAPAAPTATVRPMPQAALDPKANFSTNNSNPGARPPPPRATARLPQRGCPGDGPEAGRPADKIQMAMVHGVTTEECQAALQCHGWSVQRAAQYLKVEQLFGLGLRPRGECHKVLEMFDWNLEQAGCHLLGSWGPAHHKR
# [9] = target: Activated CDC42 kinase 1 (Homo sapiens) (UniProt Q07912); conditions: at 1 µM
# [10] = target: High affinity nerve growth factor receptor (Homo sapiens) (UniProt P04629); conditions: at 0.1 µM
# Sequence of High affinity nerve growth factor receptor (Homo sapiens) (P04629 33-796 limits assumed): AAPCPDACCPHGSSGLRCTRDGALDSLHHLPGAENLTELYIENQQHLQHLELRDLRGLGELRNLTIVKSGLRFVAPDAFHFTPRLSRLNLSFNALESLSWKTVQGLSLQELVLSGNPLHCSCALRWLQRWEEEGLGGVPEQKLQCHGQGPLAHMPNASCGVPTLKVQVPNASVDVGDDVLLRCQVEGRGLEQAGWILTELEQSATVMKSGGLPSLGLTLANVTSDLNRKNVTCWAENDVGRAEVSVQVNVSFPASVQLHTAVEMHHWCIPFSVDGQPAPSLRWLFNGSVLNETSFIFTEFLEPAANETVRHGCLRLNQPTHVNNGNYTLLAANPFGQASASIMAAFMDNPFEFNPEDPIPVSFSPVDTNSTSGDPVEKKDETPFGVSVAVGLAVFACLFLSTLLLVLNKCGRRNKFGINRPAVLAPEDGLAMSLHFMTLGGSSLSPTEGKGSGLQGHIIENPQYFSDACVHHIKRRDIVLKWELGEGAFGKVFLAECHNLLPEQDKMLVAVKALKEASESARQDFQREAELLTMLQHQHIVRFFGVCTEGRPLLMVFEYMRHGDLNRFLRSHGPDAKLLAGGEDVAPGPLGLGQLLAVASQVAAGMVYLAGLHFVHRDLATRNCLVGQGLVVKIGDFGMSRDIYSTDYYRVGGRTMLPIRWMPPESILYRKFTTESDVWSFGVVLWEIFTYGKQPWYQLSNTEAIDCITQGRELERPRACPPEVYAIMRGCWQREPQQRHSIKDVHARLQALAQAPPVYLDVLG
# [11] = target: High affinity nerve growth factor receptor (Homo sapiens) (UniProt P04629); conditions: at 1 µM
# [12] = target: BDNF/NT-3 growth factors receptor (Homo sapiens) (UniProt Q16620); conditions: at 0.1 µM
# [13] = target: BDNF/NT-3 growth factors receptor (Homo sapiens) (UniProt Q16620); conditions: at 1 µM
# [14] = target: NT-3 growth factor receptor (Homo sapiens) (UniProt Q16288); conditions: at 0.1 µM
# Sequence of NT-3 growth factor receptor (Homo sapiens) (Q16288 32-839 limits assumed): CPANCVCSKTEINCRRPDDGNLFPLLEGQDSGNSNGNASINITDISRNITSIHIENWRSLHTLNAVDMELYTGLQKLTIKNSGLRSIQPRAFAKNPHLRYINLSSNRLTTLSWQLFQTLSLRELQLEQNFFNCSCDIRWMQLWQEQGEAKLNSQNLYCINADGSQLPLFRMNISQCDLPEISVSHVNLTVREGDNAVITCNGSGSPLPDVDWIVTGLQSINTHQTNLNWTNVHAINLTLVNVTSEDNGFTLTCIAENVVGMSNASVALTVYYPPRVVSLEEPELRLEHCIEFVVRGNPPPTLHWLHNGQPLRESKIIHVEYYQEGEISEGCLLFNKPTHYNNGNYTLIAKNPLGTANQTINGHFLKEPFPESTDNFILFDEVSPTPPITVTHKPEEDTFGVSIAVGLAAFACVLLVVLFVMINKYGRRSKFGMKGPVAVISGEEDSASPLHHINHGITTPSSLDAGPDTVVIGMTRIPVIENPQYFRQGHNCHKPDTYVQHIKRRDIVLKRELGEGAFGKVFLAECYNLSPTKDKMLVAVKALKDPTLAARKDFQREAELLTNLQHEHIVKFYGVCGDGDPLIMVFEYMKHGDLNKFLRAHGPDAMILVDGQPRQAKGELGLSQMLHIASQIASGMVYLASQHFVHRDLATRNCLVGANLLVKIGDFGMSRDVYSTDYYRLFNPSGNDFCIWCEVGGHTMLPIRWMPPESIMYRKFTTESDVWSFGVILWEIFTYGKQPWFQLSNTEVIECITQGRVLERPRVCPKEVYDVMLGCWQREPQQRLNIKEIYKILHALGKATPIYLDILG
# [15] = target: NT-3 growth factor receptor (Homo sapiens) (UniProt Q16288); conditions: at 1 µM
# [16] = target: T3, Tyrosine-protein kinase TXK (Homo sapiens) (UniProt P42681); conditions: at 0.1 µM
# T3 sequence (whole entry): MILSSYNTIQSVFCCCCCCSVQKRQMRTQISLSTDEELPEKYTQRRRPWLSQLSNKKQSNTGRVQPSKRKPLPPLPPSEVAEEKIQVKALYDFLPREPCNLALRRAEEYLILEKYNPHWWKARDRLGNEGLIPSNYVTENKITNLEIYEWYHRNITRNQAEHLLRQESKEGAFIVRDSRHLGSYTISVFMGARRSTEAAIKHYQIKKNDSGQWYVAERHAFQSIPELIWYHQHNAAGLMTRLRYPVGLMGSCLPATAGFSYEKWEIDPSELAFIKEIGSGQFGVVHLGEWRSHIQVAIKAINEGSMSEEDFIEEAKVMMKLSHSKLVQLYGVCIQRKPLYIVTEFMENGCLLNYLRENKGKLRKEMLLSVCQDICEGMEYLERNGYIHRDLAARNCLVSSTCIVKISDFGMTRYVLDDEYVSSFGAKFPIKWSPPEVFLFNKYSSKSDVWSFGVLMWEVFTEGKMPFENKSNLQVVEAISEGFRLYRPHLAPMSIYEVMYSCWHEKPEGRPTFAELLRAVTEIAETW
# [17] = target: T3, Tyrosine-protein kinase TXK (Homo sapiens); conditions: at 1 µM
# [18] = target: Non-receptor tyrosine-protein kinase TYK2 (Homo sapiens) (UniProt P29597); conditions: at 0.1 µM;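 further: each value is a mean of the inhibition readings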
# Sequence of Non-receptor tyrosine-protein kinase TYK2 (Homo sapiens) (P29597 whole entry): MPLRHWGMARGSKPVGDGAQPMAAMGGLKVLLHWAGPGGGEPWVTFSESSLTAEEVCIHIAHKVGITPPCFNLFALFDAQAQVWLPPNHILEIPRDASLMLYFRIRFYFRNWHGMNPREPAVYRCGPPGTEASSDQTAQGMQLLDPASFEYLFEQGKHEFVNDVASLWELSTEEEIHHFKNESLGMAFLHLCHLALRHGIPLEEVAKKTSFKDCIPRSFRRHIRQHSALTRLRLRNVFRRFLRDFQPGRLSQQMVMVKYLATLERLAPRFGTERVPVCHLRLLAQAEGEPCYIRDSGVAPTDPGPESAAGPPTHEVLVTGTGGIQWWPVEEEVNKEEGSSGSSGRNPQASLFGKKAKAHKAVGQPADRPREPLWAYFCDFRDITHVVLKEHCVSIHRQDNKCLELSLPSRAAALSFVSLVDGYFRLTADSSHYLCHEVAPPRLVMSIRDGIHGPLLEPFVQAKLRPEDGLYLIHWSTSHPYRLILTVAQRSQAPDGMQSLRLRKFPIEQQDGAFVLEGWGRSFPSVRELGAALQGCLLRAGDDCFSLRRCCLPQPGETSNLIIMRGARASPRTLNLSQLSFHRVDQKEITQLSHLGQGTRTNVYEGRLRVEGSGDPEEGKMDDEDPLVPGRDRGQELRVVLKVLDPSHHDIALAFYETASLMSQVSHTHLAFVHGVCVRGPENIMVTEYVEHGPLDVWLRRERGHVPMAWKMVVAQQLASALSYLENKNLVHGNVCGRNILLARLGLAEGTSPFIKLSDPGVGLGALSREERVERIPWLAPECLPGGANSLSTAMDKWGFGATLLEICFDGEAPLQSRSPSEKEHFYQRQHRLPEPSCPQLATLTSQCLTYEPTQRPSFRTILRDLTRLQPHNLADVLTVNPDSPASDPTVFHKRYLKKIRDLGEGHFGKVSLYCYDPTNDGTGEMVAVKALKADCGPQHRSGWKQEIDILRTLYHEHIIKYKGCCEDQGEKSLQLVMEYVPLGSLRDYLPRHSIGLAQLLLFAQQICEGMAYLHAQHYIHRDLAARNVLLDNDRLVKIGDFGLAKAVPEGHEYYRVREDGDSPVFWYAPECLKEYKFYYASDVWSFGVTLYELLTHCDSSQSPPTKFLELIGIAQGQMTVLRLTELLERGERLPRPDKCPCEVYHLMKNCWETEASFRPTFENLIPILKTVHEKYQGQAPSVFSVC
# [19] = target: T4, Dual specificity protein kinase TTK (Homo sapiens) (UniProt P33981); conditions: at 1 µM;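 further: reported figures are mean TTK inhibition at 1 µM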
# T4 sequence (whole entry): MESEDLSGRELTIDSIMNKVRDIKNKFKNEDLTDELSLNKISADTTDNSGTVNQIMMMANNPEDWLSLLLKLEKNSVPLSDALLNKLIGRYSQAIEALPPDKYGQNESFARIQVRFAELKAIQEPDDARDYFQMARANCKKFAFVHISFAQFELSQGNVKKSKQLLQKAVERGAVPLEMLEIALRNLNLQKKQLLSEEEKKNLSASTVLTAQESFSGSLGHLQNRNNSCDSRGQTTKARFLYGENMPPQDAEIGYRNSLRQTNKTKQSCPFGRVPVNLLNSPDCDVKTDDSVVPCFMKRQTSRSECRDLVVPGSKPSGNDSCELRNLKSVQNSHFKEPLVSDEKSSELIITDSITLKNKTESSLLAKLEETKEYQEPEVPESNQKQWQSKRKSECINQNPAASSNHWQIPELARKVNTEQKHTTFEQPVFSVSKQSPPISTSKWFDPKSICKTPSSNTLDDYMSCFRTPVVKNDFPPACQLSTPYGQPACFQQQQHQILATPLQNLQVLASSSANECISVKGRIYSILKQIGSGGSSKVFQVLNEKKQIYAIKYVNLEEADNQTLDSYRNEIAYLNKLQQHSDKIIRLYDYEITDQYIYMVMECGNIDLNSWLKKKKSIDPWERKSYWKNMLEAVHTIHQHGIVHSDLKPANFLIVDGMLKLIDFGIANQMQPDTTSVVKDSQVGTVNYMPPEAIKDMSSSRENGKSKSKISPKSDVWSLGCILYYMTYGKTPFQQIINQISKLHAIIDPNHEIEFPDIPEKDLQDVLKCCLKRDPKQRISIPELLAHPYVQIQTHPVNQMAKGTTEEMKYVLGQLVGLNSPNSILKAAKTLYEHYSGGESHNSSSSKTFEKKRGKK
# [20] = target: T5, Aurora kinase A (Homo sapiens) (UniProt O14965); conditions: at 0.1 µM;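 further: each reported value is a mean percent inhibition of Aurora-A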
# T5 sequence (whole entry): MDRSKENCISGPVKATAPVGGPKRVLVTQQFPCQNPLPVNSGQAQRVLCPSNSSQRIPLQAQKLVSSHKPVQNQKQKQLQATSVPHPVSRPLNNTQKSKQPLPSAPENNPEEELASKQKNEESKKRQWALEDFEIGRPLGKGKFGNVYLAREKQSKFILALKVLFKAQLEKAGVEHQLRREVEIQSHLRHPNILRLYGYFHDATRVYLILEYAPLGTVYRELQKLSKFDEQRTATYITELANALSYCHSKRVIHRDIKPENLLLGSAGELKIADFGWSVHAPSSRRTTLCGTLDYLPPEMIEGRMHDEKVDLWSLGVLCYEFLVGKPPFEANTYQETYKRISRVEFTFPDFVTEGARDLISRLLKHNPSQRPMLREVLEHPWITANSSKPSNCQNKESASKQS
Structure (SMILES),inhibition [1] [%],inhibition [2] [%],inhibition [3] [%],inhibition [4] [%],inhibition [5] [%],inhibition [6] [%],inhibition [7] [%],inhibition [8] [%],inhibition [9] [%],inhibition [10] [%],inhibition [11] [%],inhibition [12] [%],inhibition [13] [%],inhibition [14] [%],inhibition [15] [%],inhibition [16] [%],inhibition [17] [%],inhibition [18] [%],inhibition [19] [%],inhibition [20] [%]
NS(=O)(=O)c1ccc(N/N=C2\C(=O)Nc3cccc(CCc4ccncc4)c32)cc1,-2.6,-0.23,4.92,0.8,3.33,12.8,14.7,0.97,1.34,6.26,19.1,17,45.4,17.3,41.9,2.92,8.22,-0.26,38.7,28.1
CC1=C(C(=O)Nc2ccc3[nH]nc(C)c3c2)C(c2ccc(C(F)(F)F)cc2)CC(=O)N1 (stereo not given),-0.48,4.4,8.29,1.71,6.96,6.09,31.3,3.49,27.4,4.41,3.25,1,3.58,2.43,6.4,3.55,6.06,0.25,-0.26,17.9
Cc1nnc(-c2cccc(-c3ccc(C(=O)NCC4CC4)cc3)c2)o1,-0.72,5.71,6.71,2.51,2.87,2.91,11.3,1.67,2.25,3.31,1.38,2.02,4.55,3.7,3.95,2.44,3.16,-5.67,0.98,1.82
CCCNc1cccc(-n2ncc3c(N/N=C/c4ccncc4)ncnc32)c1,-2.86,2.52,7.76,8.93,36.2,9.78,48,0.38,3.51,-0.62,7.34,5.18,33.9,4.23,36.8,2.17,8.54,-0.85,15.7,9.48
COc1ccc(Nc2ncc(-c3ccccc3)o2)cc1OC,0.42,2.91,9.41,2.1,8.87,5.16,26.8,-0.28,2.05,-1.61,14.1,2.88,27.1,2.7,27.1,4.28,17.8,0.66,1.06,9.76
COC(=O)Nc1nc2ccc(Oc3ccc(NC(=O)Nc4cc(C(F)(F)F)ccc4F)cc3)cc2s1,0.26,1.25,-0.83,50.8,78,11.5,27.2,0.46,1.35,24.2,81.5,24.9,61,25.7,88.5,1.96,2.35,-0.09,9.84,1.12
CC1(C)CC(n2cnc(-c3ccc(F)cc3)c2-c2ccnc(N)n2)CC(C)(C)N1,0.92,1.41,-0.41,1.61,3.96,-0.43,-1.61,-0.24,0.43,6.46,0.77,1.16,2.03,0.21,2.79,0.09,0.75,1,1.53,-0.03
COc1cccc(Nc2nccc(-c3cnn4ncccc34)n2)c1,34.2,4.27,25.1,5.94,21.3,15.3,65.9,1.79,21.7,4.75,17.4,6.68,34.1,7.22,37.6,2.32,15.5,-4.06,22.8,11.9
COc1c(C(N)=O)cc(-c2ccc(Cl)cc2)cc1-c1ccc(S(N)(=O)=O)cc1,4.05,7.49,3.79,5.29,7.54,2.66,3.9,1.22,3.03,4.76,4.22,2.88,3.12,2.54,2.2,9.73,4.4,-0.68,12.9,2.86
CNC(=O)c1sc(-n2cnc3cc(OC)c(OC)cc32)cc1OCc1ccccc1C(F)(F)F,-4,1.74,9.64,2.19,9.86,4.58,29.1,1.43,4.41,1.34,4.9,1.8,4.02,3.06,6.32,5.54,11.5,-2.35,7.09,3.14
O=C(O[C@H]1CN[C@H](C#Cc2cc3ncnc(Nc4ccc5c(cnn5Cc5ccccc5)c4)c3s2)C1)N1CCOCC1,0.67,2.33,2.89,0.41,5.18,0.45,9.52,-0.92,-1.03,-1.24,2.5,-1.64,-0.38,-0.59,1.3,0.8,2.69,1.26,6.25,1.41
Cc1cc(O)cc(C)c1/C=C/c1cncc(C(=O)OC(C)(C)C)c1,0.64,5.96,30.2,2.09,3.67,2.08,15.7,1.33,4.9,3.36,2.95,2.88,5.2,2.87,5.85,8.06,36.9,-0.75,4.42,2.02
NS(=O)(=O)c1cccc(N/C=C2\C(=O)Nc3ccccc32)c1,-1.66,4.94,7.41,4.12,8.33,3.06,5.85,0.36,1.26,4.69,16.2,6.02,32.9,6.86,32.3,4.29,6.83,-2.94,21.3,7.85
